The full ranking holds about 18,000 sequences; the median of “TetR repression strength (sort-seq, GFP reporter)” is about 0.23, and the highest 2% start at about 0.68. This excerpt belongs to a sample that is enriched for the highest values.
target: TetR (class B, Tn10) (UniProt P04483); assay: TetR repression strength (sort-seq, GFP reporter) (relative to tetO2 = 1); higher = stronger repression; conditions: E. coli
In short: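 Repression strength is the top bin index plus one minus the read-weighted mean bin, relative to the unaltered operator's value. A low-copy library in E. coli SIG10-MAX randomized eight operator positions between a constitutive promoter and sfGFP, with TetR expressed constitutively; cells grew 5 h at 37 °C in LB with 50 µg/mL chloramphenicol and 10^6 were FACS-sorted into 13 bins that were each Illumina-sequenced. Three independent transformations were averaged, keeping only members with ≥30 reads in all replicates and CV ≤0.5.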

Sequence of TetR (class B, Tn10) (P04483 whole entry): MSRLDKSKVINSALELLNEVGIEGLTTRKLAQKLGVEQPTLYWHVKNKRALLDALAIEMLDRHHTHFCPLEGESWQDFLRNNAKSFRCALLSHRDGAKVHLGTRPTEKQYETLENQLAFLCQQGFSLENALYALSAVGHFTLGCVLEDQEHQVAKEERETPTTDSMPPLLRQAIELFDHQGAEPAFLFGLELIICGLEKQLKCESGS

Compared with TCCCATTCAGTCCGCGAGA, TCCCAGGGAGTAGGGGAGA is lower in TetR repression strength: 0.259 for the first, 0.204 for the second.

First: TCCCACTGAGTCAGAGAGA
Second: TCCCGGTGAGTAAACGAGA
The TetR repression strength of the first is higher: 0.279 for the first, 0.0592 for the second.

Compared with TCCCTTTGAGTATGCGAGA, TCCCCTTGAGTATGCGAGA is higher in TetR repression strength: 0.127 for the first, 1.05 for the second.

Going from TCCCCTGCAGTATTAGAGA to TCCCTTGCAGTATGAGAGA, the TetR repression strength falls from 0.211 to 0.157.

First: TCCCGGTGAGTGAACGAGA
Second: TCCCGGTTAGTATGCGAGA
The TetR repression strength of the first is higher: 0.819 for the first, 0.19 for the second.

Going from TCCCCTTGAGTATGTGAGA to TCCCGGTGAGTATGCGAGA, the TetR repression strength rises from 0.409 to 1.15.

Compared with TCCCGGAGAGTATGCGAGA, TCCCGGTGAGTGGACGAGA is higher in TetR repression strength: 0.159 for the first, 0.496 for the second.

Going from TCCCCTGCAGTATGAGAGA to TCCCGAGTAGTTATCGAGA, the TetR repression strength falls from 0.855 to 0.34.

Compared with TCCCGGGTAGTCTGAGAGA, TCCCGACCAGTTTCGGAGA is lower in TetR repression strength: 0.147 for the first, 0.0546 for the second.

Compared with TCCCTGCGAGTTCGTGAGA, TCCCGGGAAGTTGATGAGA is lower in TetR repression strength: 0.297 for the first, 0.0797 for the second.

Going from TCCCTGCGAGTCGGTGAGA to TCCCACTCAGTGCCAGAGA, the TetR repression strength rises from 0.245 to 0.287.

Compared with TCCCTACCAGTCGCGGAGA, TCCCTACCAGTCGGAGAGA is lower in TetR repression strength: 0.967 for the first, 0.278 for the second.

First: TCCCTACCAGTGCAAGAGA
Second: TCCCTATCAGTGGTAGAGA
The TetR repression strength of the first is lower: 0.199 for the first, 1.01 for the second.

First: TCCCTACAAGTGGAAGAGA
Second: TCCCTAACAGTGGTAGAGA
The TetR repression strength of the first is higher: 1.21 for the first, 0.415 for the second.

Going from TCCCTGCAAGTGGAAGAGA to TCCCTAAAAGTGGAAGAGA, the TetR repression strength falls from 0.276 to 0.104.

Going from TCCCTCCCAGTGGAAGAGA to TCCCTACCAGTGGAAGAGA, the TetR repression strength rises from 0.491 to 1.24.

Compared with TCCCTATGAGTGGTAGAGA, TCCCTCCCAGTCGCGGAGA is higher in TetR repression strength: 0.288 for the first, 0.291 for the second.

Going from TCCCTGACAGTCGGTGAGA to TCCCAGGGAGTTTTAGAGA, the TetR repression strength rises from 0.106 to 0.305.

Going from TCCCACGTAGTCAATGAGA to TCCCTCAGAGTAAAGGAGA, the TetR repression strength rises from 0.157 to 0.218.

Going from TCCCTTTGAGTAGGTGAGA to TCCCATTGAGTTGCTGAGA, the TetR repression strength falls from 0.168 to 0.153.

First: TCCCTCACAGTCAGTGAGA
Second: TCCCGCAAAGTGAATGAGA
The TetR repression strength of the first is higher: 0.302 for the first, 0.207 for the second.

Compared with TCCCCGCGAGTGACAGAGA, TCCCAACAAGTGAGTGAGA is lower in TetR repression strength: 0.569 for the first, 0.42 for the second.

Compared with TCCCTATCAGTGGAAGAGA, TCCCTAACAGTGGAAGAGA is lower in TetR repression strength: 0.722 for the first, 0.299 for the second.

First: TCCCTATCAGTTGAAGAGA
Second: TCCCCGACAGTTGCGGAGA
The TetR repression strength of the first is higher: 0.55 for the first, 0.0545 for the second.

First: TCCCTGGGAGTTTAGGAGA
Second: TCCCTGCAAGTACCTGAGA
The TetR repression strength of the first is lower: 0.302 for the first, 0.308 for the second.

First: TCCCGGCGAGTGGGGGAGA
Second: TCCCGACTAGTTAGTGAGA
The TetR repression strength of the first is lower: 0.193 for the first, 0.25 for the second.

First: TCCCCTCAAGTTGGCGAGA
Second: TCCCGGCTAGTTAGCGAGA
The TetR repression strength of the first is lower: 0.113 for the first, 0.485 for the second.

Compared with TCCCGACTAGTTAGCGAGA, TCCCCTCAAGTTAGGGAGA is lower in TetR repression strength: 0.682 for the first, 0.304 for the second.

Compared with TCCCCTCAAGTTAGCGAGA, TCCCATGGAGTATGAGAGA is lower in TetR repression strength: 0.742 for the first, 0.417 for the second.

Going from TCCCAAAGAGTGGAGGAGA to TCCCCGCCAGTAAAAGAGA, the TetR repression strength rises from 0.388 to 0.389.

Compared with TCCCGGTCAGTGGCCGAGA, TCCCGGCCAGTTCGTGAGA is lower in TetR repression strength: 0.523 for the first, 0.197 for the second.

Compared with TCCCGCGGAGTGGTTGAGA, TCCCGCGTAGTGGTTGAGA is higher in TetR repression strength: 0.768 for the first, 0.826 for the second.

First: TCCCGCGGAGTGGTGGAGA
Second: TCCCGCGTAGTAGGAGAGA
The TetR repression strength of the first is lower: 0.155 for the first, 0.691 for the second.

Compared with TCCCGCGTAGTGGTGGAGA, TCCCGCGTAGTTGTTGAGA is higher in TetR repression strength: 0.256 for the first, 0.402 for the second.

Compared with TCCCGCGTAGTAGGGGAGA, TCCCGTGCAGTTGCAGAGA is lower in TetR repression strength: 0.425 for the first, 0.376 for the second.

First: TCCCGTGTAGTTGGAGAGA
Second: TCCCCCGGAGTGGTTGAGA
The TetR repression strength of the first is lower: 0.191 for the first, 0.192 for the second.

First: TCCCGTGTAGTTGCAGAGA
Second: TCCCCCGTAGTAGGAGAGA
The TetR repression strength of the first is higher: 0.976 for the first, 0.197 for the second.

First: TCCCTGTGAGTCGTTGAGA
Second: TCCCGGTAAGTATTCGAGA
The TetR repression strength of the first is higher: 0.443 for the first, 0.175 for the second.

Going from TCCCCATAAGTCCTTGAGA to TCCCATAGAGTATGGGAGA, the TetR repression strength falls from 0.415 to 0.0311.

Going from TCCCGGAGAGTAGCGGAGA to TCCCTTTCAGTGAGTGAGA, the TetR repression strength rises from 0.287 to 0.488.

Going from TCCCTATGAGTGTCAGAGA to TCCCTATCAGTGTCTGAGA, the TetR repression strength rises from 0.238 to 0.556.

Compared with TCCCTATCAGTTGTTGAGA, TCCCTTTCAGTGATTGAGA is higher in TetR repression strength: 0.441 for the first, 0.713 for the second.

Going from TCCCAATCAGTGTGTGAGA to TCCCAATCAGTGAGAGAGA, the TetR repression strength rises from 0.101 to 0.538.

Going from TCCCTTTCAGTTATTGAGA to TCCCTATAAGTTGTGGAGA, the TetR repression strength falls from 0.55 to 0.201.

First: TCCCTATCAGTTGTGGAGA
Second: TCCCAATCAGTGAGTGAGA
The TetR repression strength of the first is higher: 0.726 for the first, 0.701 for the second.

Compared with TCCCTATCAGTGTCAGAGA, TCCCTTGTAGTTGAAGAGA is lower in TetR repression strength: 0.958 for the first, 0.148 for the second.

First: TCCCTTGGAGTGATAGAGA
Second: TCCCTTTCAGTTAAGGAGA
The TetR repression strength of the first is higher: 0.384 for the first, 0.196 for the second.

Going from TCCCTGGAAGTGTTCGAGA to TCCCGGAGAGTATAAGAGA, the TetR repression strength rises from 0.277 to 0.289.

Compared with TCCCAAGAAGTAGGTGAGA, TCCCATAAAGTTCAAGAGA is lower in TetR repression strength: 0.23 for the first, 0.224 for the second.

Going from TCCCTTACAGTTCCAGAGA to TCCCTTATAGTCTCGGAGA, the TetR repression strength falls from 0.363 to 0.214.

First: TCCCTATCAGTGAGCGAGA
Second: TCCCTATAAGTCATTGAGA
The TetR repression strength of the first is higher: 0.73 for the first, 0.498 for the second.

First: TCCCTGTCAGTGAGCGAGA
Second: TCCCTATCAGTCAATGAGA
The TetR repression strength of the first is lower: 0.341 for the first, 0.625 for the second.

First: TCCCAATCAGTAACTGAGA
Second: TCCCTATCAGTGATGGAGA
The TetR repression strength of the first is lower: 0.278 for the first, 0.999 for the second.

Going from TCCCAATCAGTAACGGAGA to TCCCTATCAGTCATTGAGA, the TetR repression strength falls from 0.802 to 0.708.

Going from TCCCTATGAGTGAGCGAGA to TCCCCATCAGTAACGGAGA, the TetR repression strength rises from 0.278 to 0.304.

Compared with TCCCTCTCAGTGATGGAGA, TCCCTAACAGTGATGGAGA is lower in TetR repression strength: 0.546 for the first, 0.278 for the second.

Going from TCCCGTTCAGTGCTTGAGA to TCCCACTCAGTGCATGAGA, the TetR repression strength falls from 0.367 to 0.218.

First: TCCCCCTGAGTAGGCGAGA
Second: TCCCCGCAAGTACACGAGA
The TetR repression strength of the first is lower: 0.179 for the first, 0.292 for the second.

Going from TCCCCAGGAGTGATGGAGA to TCCCTAGTAGTTGTGGAGA, the TetR repression strength rises from 0.176 to 0.283.

Going from TCCCTCGGAGTTGGTGAGA to TCCCTGTCAGTCGGTGAGA, the TetR repression strength rises from 0.237 to 0.378.

First: TCCCCGGCAGTGGTGGAGA
Second: TCCCGGACAGTGCCAGAGA
The TetR repression strength of the first is lower: 0.25 for the first, 0.402 for the second.

First: TCCCATGGAGTCGGTGAGA
Second: TCCCTATAAGTCAGTGAGA
The TetR repression strength of the first is lower: 0.0966 for the first, 0.427 for the second.

First: TCCCGGACAGTTTGGGAGA
Second: TCCCGGACAGTGTGTGAGA
The TetR repression strength of the first is higher: 0.473 for the first, 0.2 for the second.

Compared with TCCCTAACAGTGAATGAGA, TCCCAATCAGTGAATGAGA is higher in TetR repression strength: 0.46 for the first, 0.603 for the second.

Going from TCCCGGACAGTGAGAGAGA to TCCCGGACAGTGTGAGAGA, the TetR repression strength rises from 0.246 to 1.2.

Going from TCCCGGACAGTTGGGGAGA to TCCCGGACAGTTGGAGAGA, the TetR repression strength falls from 0.922 to 0.299.

Going from TCCCTATCAGTGAATGAGA to TCCCTATAAGTGAGGGAGA, the TetR repression strength falls from 0.781 to 0.237.

With TCCCTATAAGTGAGTGAGA the TetR repression strength was 0.693.
